Whole data set: some 35,000 sequences, median “fluorescence intensity (a.u.)” near 10,000, cut for the highest 2% near 52,000. Many of the other results were omitted from the sample, so the highest values are more common in it than they were.

The assay addresses T1, OsWOX13 (Oryza sativa, UniProt Q5QMM3 1-267).
T1 sequence: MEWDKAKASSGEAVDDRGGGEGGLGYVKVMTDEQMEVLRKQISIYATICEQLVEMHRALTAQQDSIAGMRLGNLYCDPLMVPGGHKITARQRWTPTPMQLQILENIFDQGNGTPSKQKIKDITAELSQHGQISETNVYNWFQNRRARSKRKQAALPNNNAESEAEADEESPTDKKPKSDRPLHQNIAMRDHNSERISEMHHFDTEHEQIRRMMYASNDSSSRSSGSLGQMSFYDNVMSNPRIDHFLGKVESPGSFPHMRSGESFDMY
As to the kind of experiment: protein-binding microarray (RPBM); PBS, 2% BSA, 51.3 ng/ul salmon testes DNA, 50 uM zinc acetate, 200 nM TF, 25 C, 1 h; high values mean tight binding. Particulars: protein: recombinant; tags: N-terminal polyhistidine and DsRed monomer fusion (pET32a); label: CyDye5-dUTP incorporated in the synthesized complementary strand; 3' TTTTT single-stranded linker to array surface; dsDNA, one strand shown. The procedure, abridged:
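The binding signal is fluorescence intensity per array feature (arbitrary units). Readings came from an Axon 4000B scanner after a washed, 2% BSA-blocked, double-stranded custom Agilent array had been incubated for 1 h at 25 °C with 200 nM protein and 50 µM zinc acetate. The protein was a Ni–NTA-purified transcription factor fused N-terminally to polyhistidine and DsRed, expressed in E. coli BL21-CodonPlus.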
Turning to “ACGAATCTAATGAGCCTAATTAATCCATGATTAGCCTATGCGGAGTCACCTAGTGCAG”, the binding signal was 21200 fluorescence intensity (a.u.).
The result for “CCTTAATTAACTAACATTCAGTCAGTTAGTCACCGGATAGCGGAGTCACCTAGTGCAG” reads 52600 fluorescence intensity (a.u.).
The value for “TTATAATTAGAACTTTTATATGTGTGTTATGCACGACTTACGGAGTCACCTAGTGCAG” was 4050 fluorescence intensity (a.u.); that for “GTTGGTTAATTGCAATTTAATTGTTGTATTGTAAGAGTCTCGGAGTCACCTAGTGCAG” was 56100 fluorescence intensity (a.u.).
The value for “TCATGAAATTAATAGGATGCCACGTCGACTTGGTTGTTCCCGGAGTCACCTAGTGCAG” was 3510 fluorescence intensity (a.u.).
On to “CATATCCCATTTGCCAATCACACCCTGAGAGTATGTATATCGGAGTCACCTAGTGCAG”, for which the binding signal is 6560 fluorescence intensity (a.u.).
The value for “TTTCTAATTTCTTTCAGCATCGTATTAATGTCGATATTAACGGAGTCACCTAGTGCAG” was 3250 fluorescence intensity (a.u.); that for “ATGAAGAAACTGTTGGTGATTTGACAAGTAGGCTTGGTTCCGGAGTCACCTAGTGCAG” was 6530 fluorescence intensity (a.u.).
In the case of “CTTTATTGATAGGATAAAATTGTTACATCGTTTACCAGATCGGAGTCACCTAGTGCAG”, the binding signal is 52600 fluorescence intensity (a.u.).
The value for “AGCCACGCAATCAATTAAATAATTAAGATAGGTACACGTGCGGAGTCACCTAGTGCAG” was 26400 fluorescence intensity (a.u.); that for “TGTATTCATCATCTAAATTATTGTTCATAAACCTATAGGCCGGAGTCACCTAGTGCAG” was 3420 fluorescence intensity (a.u.).
The value for “AAATTAAATTGCCCGGATCAATGGCTACAAATACCCCATGCGGAGTCACCTAGTGCAG” was 15200 fluorescence intensity (a.u.); that for “CACGAAATTAATTTAGCTCTACATCCGTTCTGTTTATGAACGGAGTCACCTAGTGCAG” was 8960 fluorescence intensity (a.u.); that for “AATTAATCATGCGTTAATGGACCGTTCCGTTTTCCGTGTTCGGAGTCACCTAGTGCAG” was 20900 fluorescence intensity (a.u.).
The value for “ACCAGGAAGTCATAAATTAATGGATCGAATATGACCTGCTCGGAGTCACCTAGTGCAG” was 3160 fluorescence intensity (a.u.).
Turning to “CAAATAAACAGGGTTCAGTCAAACTCAAGTGAATGAATTGCGGAGTCACCTAGTGCAG”, the binding signal was 11500 fluorescence intensity (a.u.).
The result for “ATTTAACTGTATAAACAATTAATAACAAGAATTGTGTATACGGAGTCACCTAGTGCAG” reads 16100 fluorescence intensity (a.u.).
The result for “AAATTTATGTAATTATTATTTATTTTATTGTGACTTGATTCGGAGTCACCTAGTGCAG” reads 8590 fluorescence intensity (a.u.); that for “TCCACAGATTGAGGAATCCGAGCAACAAATATCCTAGTAGCGGAGTCACCTAGTGCAG”, 11900 fluorescence intensity (a.u.); that for “CCAAACAGATTGAACTCGACGATTGGACGAATACGGCGATCGGAGTCACCTAGTGCAG”, 58900 fluorescence intensity (a.u.).
“TATTACATCGATCATATTGATTGTCGATTAGTACACCTTACGGAGTCACCTAGTGCAG”: the binding signal was 5790 fluorescence intensity (a.u.).
The value for “GATGAACATTGATTTGCTCGGATCTTGGATGCTGTTTGTGCGGAGTCACCTAGTGCAG” was 20800 fluorescence intensity (a.u.); that for “ATGATAGATTAAATCAAATTATCATGTTATGGGTATAGCCCGGAGTCACCTAGTGCAG” was 53200 fluorescence intensity (a.u.); that for “CCCTCCAATCAAATTAACCTCCATATCTCTAGCAATCTGCCGGAGTCACCTAGTGCAG” was 29800 fluorescence intensity (a.u.).
The value for “TATTGATTTGATAAAACTAATTTAGCATTATAAATATTATCGGAGTCACCTAGTGCAG” was 21300 fluorescence intensity (a.u.); that for “CAAATTGGTGGGTGATTGCTAATTTATAACTGTTCGTATTCGGAGTCACCTAGTGCAG” was 64100 fluorescence intensity (a.u.); that for “TGGCTTAATTTAATCCCCTCCATTCCGGATGCCTCTCCCTCGGAGTCACCTAGTGCAG” was 20200 fluorescence intensity (a.u.).
The value for “AGGCCCAATTACTGATCGAAATTTCGATGATTTCGATCGACGGAGTCACCTAGTGCAG” was 18500 fluorescence intensity (a.u.); that for “GGATTAATTAGGCTTAATAAATTCATCTCGCAGTTTTCTGCGGAGTCACCTAGTGCAG” was 26200 fluorescence intensity (a.u.).
With “GTTGATGTGATGGAAAATGACTGAAGATTGGATCTAAACTCGGAGTCACCTAGTGCAG”, the binding signal was 31100 fluorescence intensity (a.u.).
The value for “AATTAAATAAATTATAATTTATTTTATTGAGATTTGATTTCGGAGTCACCTAGTGCAG” was 41300 fluorescence intensity (a.u.); that for “CTAAACACGTCCTATCATGTCACGTAGATAATATGACACGCGGAGTCACCTAGTGCAG” was 4110 fluorescence intensity (a.u.); that for “AATTGAGACTTCGGTAAAACTTAAGGGACTAAATTAACTACGGAGTCACCTAGTGCAG” was 52700 fluorescence intensity (a.u.).
The result for “GCTACAATAATTAATCAATTAATTAAATTAAATTAAGTGGCGGAGTCACCTAGTGCAG” reads 55300 fluorescence intensity (a.u.).
The result for “TTTGGATTGATCATGGTCATTTGTACTTTTGTAGTCTTTACGGAGTCACCTAGTGCAG” reads 21500 fluorescence intensity (a.u.).
With “CATGAGTAAATCAATCAGGGATGGCAACATTCAGGTTTAGCGGAGTCACCTAGTGCAG”, the binding signal is 12200 fluorescence intensity (a.u.).
The value for “TCCTGATTTCGCCGCCACTTGTAGCATCTGCCCGTGGGGTCGGAGTCACCTAGTGCAG” was 5510 fluorescence intensity (a.u.).
For the sequence “TTGAGATGATTTACTATTAATTTAGTCTATTGTTGAGATGCGGAGTCACCTAGTGCAG”, the binding signal was 35700 fluorescence intensity (a.u.).
Regarding “ATGATGATTGACTTATGTGAATATATTGTCTATATATGCACGGAGTCACCTAGTGCAG”, the binding signal was 60300 fluorescence intensity (a.u.).
The value for “CAATTAATTGCTTATCCGTGGCCTTGATCAATTACTGTGCCGGAGTCACCTAGTGCAG” was 56600 fluorescence intensity (a.u.).
The result for “GTGATTGGCGCGATCCGTGCGCTTGCCGTCTTGCCGGCGTCGGAGTCACCTAGTGCAG” reads 30100 fluorescence intensity (a.u.); that for “GGAATTAATTAATGAATCACGTAGGCTACCTGGGTTGAAGCGGAGTCACCTAGTGCAG”, 45800 fluorescence intensity (a.u.).
Consider “ATCAATAATTGAACATATTTTCATAATAAATTTGTCTTGGCGGAGTCACCTAGTGCAG”, for which the binding signal was 42100 fluorescence intensity (a.u.).
